This note sets out measurements from ChEMBL document CHEMBL3988442, “University of Dundee, Small-Polar-MMV Screening Library” (2021).

In all, about 48,000 compounds went through this assay and about 13,000 (27%) showed an effect of 50% or more. The list shows a part of the results.

The assay concerns Wolbachia pipientis. As to the kind of experiment: Anti-Wolbachia Cell-Based Screen. It is filed as functional. The arrangement: scale not given: in the data most compounds retested in dose-response had high values. To be noted: 5 µM.
Turning to `COc1ccc(NC(=O)NCC(O)c2ccc(F)cc2F)c(OC)c1` (centres undefined), the “Percent Effect” value is given as 9.274%.
In the case of `CN(C)C(=O)C1CCc2nnc(C(C)(C)C)n21` (centres undefined), the “Percent Effect” value is recorded as 107%.
To `CN(C)S(=O)(=O)c1ccc(CN2CCC(c3ccccc3)C2)o1` (centres undefined) belongs -9.641%.
To `CCCN1CCC(N2CCN(c3cc(C)nc(C)c3)CC2)CC1` belongs -11.77%; to `CN(C)CCN1CC2(CCN(C(=O)c3cnccn3)CC2)OC1=O`, -7.77%.
As for `CCC1CCCCN1Cc1nc2c(cnn2C)c(=O)[nH]1` (centres undefined), the “Percent Effect” value is 107.5%.
In the case of `Cc1cc(C(=O)CN2C(=O)c3ccccc3CS2(=O)=O)c(C)[nH]1` it was 11.78%.
In the case of `Cc1ccc(NC(=O)c2cc(S(=O)(=O)N3CCCCC3)c[nH]2)cc1F` it was 1.173%; in that of `Cc1cnn(CC2CCCN2C(=O)CCc2ccsc2)c1` (centres undefined), -5.285%; in that of `Cc1n[nH]c(C2CN(Cc3nnc(C4CC4)n3C)CCO2)n1` (centres undefined), 1.096%.
To `O=C(c1cc(F)ccc1F)C1CCN(C(=O)c2cccnc2O)CC1` belongs -3.966%.
Regarding `CCNc1ccnc(N2Cc3cnc(CC(C)C)nc3C2)n1`, the “Percent Effect” value came to 8.628%.
As for `Cc1ccc2cccc(S(=O)(=O)N(C)C3CCCN(C)C3)c2n1` (centres undefined), the “Percent Effect” value turned out to be 110%.
On to `Cc1noc(C)c1CN1CC2(CCN(C(=O)c3cccn3C)C2)CC1=O` (centres undefined), for which the “Percent Effect” value was found to be -4.057%.
Consider `COc1ccc(CNC[C@H]2COCc3nc4cc(F)ccc4n32)cn1`, for which the “Percent Effect” value is 2.56%.
To `CCCN(CC1COc2ccccc2O1)C(=O)c1ncoc1CC` (centres undefined) belongs -65.56%; to `COc1c(C2CCCN2C(=O)c2csc(C3CC3)n2)c(C)nn1C` (centres undefined), 61.26%.
Take `CN(C)CCN1CCO[C@H]2CN(C(=O)N(C)C)C[C@H]21.O=C(O)C(F)(F)F.O=C(O)C(F)(F)F`: the “Percent Effect” value is 6.005%.
Consider `CCN(CC1CCOC1)C(=O)c1ccccc1NS(=O)(=O)CC` (centres undefined), for which the “Percent Effect” value was 0.4037%.
Take `COCCN(Cc1ccoc1)C(=O)c1ccccc1Cl`: the “Percent Effect” value is on record as -4.504%.
Regarding `CCCc1nnc(C(=O)N(C)Cc2cnc3ccccn23)o1`, the “Percent Effect” value was -16.11%.
On to `CC(C)(C)c1cc(CN2CCOC(CN)C2)n[nH]1` (centres undefined), for which the “Percent Effect” value is -6.517%.
For the compound `COc1cccc(N2CC3(CCN(c4ccncn4)C3)CC2=O)c1` (centres undefined), the “Percent Effect” value amounted to -12.13%.
In the case of `CCOCC1CN(Cc2ccoc2)Cc2cn(CC3CC3)nc21` (centres undefined) it was 25.6%.
As to `CC(C)c1nnc2n1CCN(C(=O)c1ccc(OCC(N)=O)cc1)C2`, the “Percent Effect” value is -11.93%.
To `Cc1nc(CNC(=O)Nc2ccc3c(c2)CCCC(=O)N3)sc1C` belongs 3.802%.
`Cn1nccc1C(=O)N1CCN(C(=O)C2CC2)[C@@H]2CS(=O)(=O)C[C@@H]21`: the “Percent Effect” value stood at 14.29%.
In the case of `O=C(O)[C@H]1CCCN1CCOc1cccc(Cl)c1` it was -3.257%.
In the case of `CC(=O)c1ccc(S(=O)(=O)Nc2cnn(C3CCOCC3)c2)cc1` it was 124.1%.
Take `Cc1oc(-c2ccco2)nc1CN1CCc2cncnc2C1`: the “Percent Effect” value is listed as 88.65%.
In the case of `CC1CN(C)CCN1C(=O)c1cnn(-c2cccc(Cl)c2)c1` (centres undefined) it was 91.23%; in that of `Cc1ccoc1-c1nnc(CN2CCn3c(nnc3C3CC3)C2)o1`, 8.401%.
To `COCCCN1CCCN(C(C)c2nc(C3CC3)no2)CC1` (centres undefined) belongs -0.2305%; to `COc1ccccc1CC(=O)NCCCN1CCCC1C(=O)N(C)C` (centres undefined), -7.215%; to `Cc1c(C)n(Cc2ccncc2)c2nc3c(c(N)c12)CCCCC3`, 23.97%.
As to `CC(C)c1nnc(NC(=O)N2CCCC2c2ccncc2)s1` (centres undefined), the “Percent Effect” value turned out to be 0.4499%.
With `CC(=O)N1CCCn2nc(CNS(=O)(=O)c3cc(C)cs3)cc2C1`, the “Percent Effect” value is on record as -1.939%.
In the case of `O=C(c1ccc2c(c1)CCCC2)N1CCCC(n2cncn2)C1` (centres undefined) it was 100.2%; in that of `COCC1CN(C(=O)Nc2ccc(Cl)cc2Cl)CCO1` (centres undefined), -1.722%; in that of `Nc1ccc(C(=O)N2CCCC(c3nccn3Cc3cscn3)C2)cn1` (centres undefined), -28.34%.
To `O=C(NC1CCC(C(=O)N2CCSCC2)CC1)N1CCOCC1` (centres undefined) belongs -2.912%.
Consider `CC(=O)N1CCN(CC(C)(O)c2cccc(C(F)(F)F)c2)CC1` (centres undefined), for which the “Percent Effect” value is given as 108.1%.
In the case of `CS(=O)(=O)N1CCN2C(=O)N(C3CCCCC3)C[C@H]2C1` it was -8.389%.
In the case of `CCNC(=O)N1CC[C@H]2CC(=O)N(CC(N)=O)CC[C@H]2C1` it was 1.469%; in that of `Cc1cnn(CC2CN(c3cnc4ccccc4n3)CCO2)c1` (centres undefined), -7.583%; in that of `COc1ccc(NC(=O)Cn2nc(C)c(C(C)=O)c2C)cc1`, 9.099%.
Consider `O=C(NC1CCN(C(=O)C2CCCCC2)C1)c1ccncc1Cl` (centres undefined), for which the “Percent Effect” value is 79.99%.
In the case of `O=C(NCC1CCCO1)C1CCN(Cc2nc(C3CC3)no2)CC1` (centres undefined) it was 8.427%.
In the case of `CC(C)NS(=O)(=O)c1cc(C(=O)O)cc(-c2ccc3c(c2)OCO3)c1` it was 10.97%; in that of `Cc1ccc(C)c2c(O)cc(CNCC(=O)N3CCCC3)nc12`, -11.62%; in that of `CN(CCO)Cc1nnc(C2CCN(C(=O)c3cc[nH]c3)CC2)n1C`, -143.4%.
To `COc1cccc(C(C)N2CCN(S(=O)(=O)c3ccccc3)CC2)c1` (centres undefined) belongs -3.731%.
For `Cc1cccc(N2CC3(COCCN(c4ccncn4)C3)OCC2=O)c1` (centres undefined), the “Percent Effect” value is -13.92%.
To `O=C(c1ccno1)N1CCC2(CC1)C(=O)Nc1ccccc12` belongs 0.1339%; to `CCn1ncnc1C(C)NC(=O)COc1ccc(Cl)cc1Cl` (centres undefined), -23.74%.
As to `O=C(Cc1ccsc1)N1CCCCC1c1ccn2ccnc2n1` (centres undefined), the “Percent Effect” value is recorded as 73.59%.
In the case of `CN1CCN(C2CCN(Cc3ccc(Cl)cc3)CC2)C1=O`, the “Percent Effect” value is on record as -21.74%.
To `Cc1cccc(N2CCC3(CCCN3Cc3c(C)nn(C)c3C)CC2)n1` belongs 12.41%; to `Cc1nc2ccccc2nc1CN1CCCC1Cn1cncn1` (centres undefined), -6.198%; to `CSc1ccc(CN2C[C@@H]3CC[C@@](O)(c4ccc(C)cn4)[C@@H]3C2)cc1`, 135.2%.
Turning to `COCCNC(=O)NCCn1nc(C(F)(F)F)n(C)c1=O`, the “Percent Effect” value is given as 0.0676%.
To `CN(Cc1ccccc1)CC(C)(C)NC(=O)c1cnns1` belongs -3.698%; to `CC(C)Nc1ncnc2c1CCN(C(=O)NCc1cccc(F)c1)CC2`, 86.35%.
In the case of `CCCc1cc(C(=O)N(C)Cc2cnc3ccccc3n2)n(C)n1` it was -19.21%; in that of `CCOC(=O)C1CCN(c2nccc(-n3nc(C)cc3C)n2)CC1`, 112.2%.
In the case of `N#Cc1c(F)cccc1NCCCOCC1CCOC1` (centres undefined) it was -17.11%; in that of `CC(C)c1cc(C(=O)NCCn2nc3ccccn3c2=O)n[nH]1`, 7.227%.
For `OCc1ccc(CN2CCC(n3cc(-c4ccc(F)cc4)nn3)CC2)o1`, the “Percent Effect” value was -0.1205%.
With `O=c1c2ccccc2nc2n1CCN(Cc1cccs1)CC2`, the “Percent Effect” value worked out at -4.199%.
On to `COCc1ncc(CN2CC[C@@](C)(O)[C@@H](Cc3ccccc3)C2)cn1`, for which the “Percent Effect” value is -1.853%.
On to `CCc1nc2n(n1)CC(NCc1nc(-c3cccnc3)no1)CC2` (centres undefined), for which the “Percent Effect” value is -12.29%.
As to `CC(C)Oc1ccccc1CNC(=O)N1CCC(n2cncn2)CC1`, the “Percent Effect” value is 15.2%.
Regarding `CCc1cnc(CN(C(C)=O)C2CCN(CCc3ccccc3)C2)o1` (centres undefined), the “Percent Effect” value is 104.1%.
With `CCC1CN(CC(=O)NC(C)C)CCO1` (centres undefined), the “Percent Effect” value was -17.56%.
Take `O=C(CCCc1cn[nH]c1)N1CCOCC(O)C1` (centres undefined): the “Percent Effect” value is reported as -4.397%.
To `Cc1cccc(CN2CCCC(O)(CNCCN3CCCCC3)C2=O)c1` (centres undefined) belongs -21.92%; to `CC(C)[C@H]1CN(c2ccncc2)C[C@@H]1NC(=O)C1(C#N)CCOCC1`, 98.03%; to `COc1ccc(CN(C)[C@@H]2CN(C(=O)c3cccnc3)C[C@H]2O)cc1`, 87.24%.
Turning to `Cn1cc(Cl)c(C(=O)N2CCCN(C3Cc4ccccc4C3)CC2)n1`, the “Percent Effect” value was determined as 3%.
To `CC(C)N(C)Cc1nnc2n1CCCN(C(=O)C1CCCO1)C2` (centres undefined) belongs -11.05%; to `CCc1nccn1CCC(=O)N1CC[C@@H](c2ccc(F)cc2)[C@H](O)C1`, -13.2%.
In the case of `Cc1ccc(CN2CCC3(CC2)C(=O)N(CCO)CCN3C)o1.O=C(O)C(F)(F)F.O=C(O)C(F)(F)F` it was 5.189%; in that of `CC(C)c1noc(CCCC(=O)N2CCN(Cc3ccncc3)CC2)n1`, 9.979%; in that of `CCC[C@H]1CN(Cc2ccc(N(C)C)nc2)C[C@@H]1NC(=O)CSC`, -2.183%.
As for `Cn1ccnc1CN1CCN(c2ncnc3ccsc23)CC1`, the “Percent Effect” value is listed as 8.989%.
To `O=C(c1cccnc1)N1CC(S(=O)(=O)c2ccc(Cl)cc2)C1` belongs 139.6%; to `O=C(NCc1nc2cc(F)ccc2[nH]1)c1ccc[nH]1`, 85.11%; to `CC(NS(=O)(=O)CC1(C#N)CCCC1)c1cccc(-n2cccn2)c1` (centres undefined), -9.973%.
Regarding `O=C(O)C(F)(F)F.O=C1CC(c2ccccc2)C2(CCN(CC3CC3)CC2)N1` (centres undefined), the “Percent Effect” value is listed as -11.51%.
Turning to `O=C(NCCCNC(=O)c1ccc(F)cc1F)c1cccc(O)c1`, the “Percent Effect” value came to 113.1%.
Turning to `CN(C)C(=O)C1CN(Cc2nccs2)CCN(S(C)(=O)=O)C1` (centres undefined), the “Percent Effect” value is reported as 115%.
Take `Cc1cc(CNC(=O)N2CCN(c3nc(C)c(C)s3)CC2)no1`: the “Percent Effect” value is -6.921%.
Take `O=C(CCc1cc(Cl)no1)N1CCCCC1CCN1CCOCC1` (centres undefined): the “Percent Effect” value is on record as -7.331%.
To `CCc1nc(C2CCCN2C(=O)CCc2nc(C(C)(C)C)no2)no1` (centres undefined) belongs 121.6%; to `CCNC(=O)N(C)C(c1ccccc1)c1ccccn1` (centres undefined), 96.55%; to `COCCN(Cc1ccccc1)Cc1nc(-c2ccsc2)no1`, 2.788%.
To `c1ncn(CCNC2CCCN(Cc3noc(C4CC4)n3)C2)n1` (centres undefined) belongs 10.95%; to `Cc1csc(CCNC(=O)c2cc3c(nc2O)CCC(C)C3)n1` (centres undefined), -7.199%.
In the case of `Oc1cccc(CNCCC2CCCO2)c1` (centres undefined) it was 17.11%.
